From PubChem BioAssay
Values joined by “and” are separate entries in the source; they are usually repeats but may differ in a detail not shown here. Equal values may be shown once. Active and inactive are the calls of the source.

Assays:
Albumin (Bos taurus) = Albumin (Bos taurus) (UniProt P02769); assay: bovine serum albumin binders on microarray, profiling panel, artefact control for SMM control protein annotation, biochemical, small-molecule microarray, Alexa647 label, 635/667 nm fluorescence (AID 1118); conditions: BSA-A647 binding, fluorescence 635 nm, higher = more signal;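 also: score merges 667 nm emission intensity and signal-to-noise per printed compound spot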
Chain of Albumin (Bos taurus) (P02769 whole entry, looked up): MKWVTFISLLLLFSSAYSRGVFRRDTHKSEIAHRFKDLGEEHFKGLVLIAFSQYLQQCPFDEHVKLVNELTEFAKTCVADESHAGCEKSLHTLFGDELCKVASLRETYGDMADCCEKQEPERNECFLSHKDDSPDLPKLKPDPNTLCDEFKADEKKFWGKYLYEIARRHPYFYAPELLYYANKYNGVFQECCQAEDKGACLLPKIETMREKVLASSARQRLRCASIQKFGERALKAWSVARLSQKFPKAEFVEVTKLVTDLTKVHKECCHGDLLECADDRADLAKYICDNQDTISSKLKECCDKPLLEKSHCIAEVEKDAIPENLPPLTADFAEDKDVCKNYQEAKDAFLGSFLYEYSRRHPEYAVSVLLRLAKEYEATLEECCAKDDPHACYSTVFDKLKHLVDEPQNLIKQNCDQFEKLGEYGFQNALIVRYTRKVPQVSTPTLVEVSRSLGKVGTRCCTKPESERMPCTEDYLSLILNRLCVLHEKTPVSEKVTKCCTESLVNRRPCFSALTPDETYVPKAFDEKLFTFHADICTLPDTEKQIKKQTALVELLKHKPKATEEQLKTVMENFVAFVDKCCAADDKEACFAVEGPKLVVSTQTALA

[1] = small-molecule microarray binders of probe aXIP, primary screen, biochemical, NeuroSMM set, 635/667 nm fluorescence (AID 1119); conditions: higher = more signal, called active from +8 up or from −8 down unless noted;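 also: probe is the protein aXip251-270 applied at 1 µg/mL to compound-printed slides; binding of probe to printed compounds measured as 667 nm fluorescence plus signal to noise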
[2] = small-molecule binders of probe aNOTCH3, primary screen, biochemical, small-molecule microarray, 635/667 nm fluorescence (AID 1120); conditions: higher = more signal; small-molecule microarray, probe aNOTCH3, fluorescence unless noted;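 also: probe is a biotin-tagged antibody raised against NOTCH3 rather than NOTCH3 protein; score merges spot fluorescence near 667 nm with spot signal to noise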
[3] = small-molecule binders of probe aNOTCH2, primary screen, biochemical, small-molecule microarray, 635/667 nm fluorescence (AID 1121); conditions: higher = more signal; small-molecule microarray, probe aNOTCH2, fluorescence unless noted;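 also: score merges feature fluorescence read at 667 nm with its signal to noise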
[4] = biological target: Carbonic anhydrase 2 (Homo sapiens) (UniProt P00918); assay: CAII small-molecule binders, profiling panel, biochemical, small-molecule microarray, Alexa647-labelled CAII (AID 1122); conditions: CAII-A647 binding fluorescence, higher = more signal
[5] = COS7 lysate on small-molecule microarray, probe aHis, 635 nm (AID 1123); conditions: higher = more signal; small-molecule microarray, COS7 cell lysate, probe aHis, fluorescence unless noted;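 also: z-score combines 667nm fluorescence intensity with signal-to-noise per printed compound spot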
[6] = compound binding in COS7 lysate, probe aLAP1, primary screen, cell lysate, small-molecule microarray (AID 1124); conditions: higher = more signal; small-molecule microarray, COS7 cell lysate, probe aLAP1, fluorescence unless noted;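 also: lysate comes from COS7 cells expressing LAP1 and is applied at 0.3 µg/mL; score merges spot fluorescence near 667 nm with signal-to-noise over triplicate slides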
Sam68 (KHDRBS1) = assay: Sam68 small-molecule binders, primary screen, biochemical, small-molecule microarray, 635 nm fluorescence (AID 1125); conditions: small-molecule microarray binding, higher = more signal;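 also: score merges 667 nm channel intensity with signal to noise over triplicate slides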
[7] = test system: Chordin-like protein 2 (CHRDL2); assay: CHRDL2 small-molecule binders, primary screen, biochemical, small-molecule microarray, 635 nm fluorescence (AID 1126); conditions: small-molecule microarray binding, fluorescence 635 nm; higher = more signal;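 also: printed compound slides probed with Chrdl2 protein at 4 µg/mL for 1 h at 4 C; score merges 667 nm emission intensity with signal to noise over three replicate slides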
[8] = biological target: Concanavalin-A (Canavalia ensiformis) (UniProt P02866); assay: ConA small-molecule binders, primary screen, artefact control for SMM control protein annotation, biochemical, small-molecule microarray, Alexa647 label, 635 nm (AID 1127); conditions: ConA-A647 binding fluorescence, higher = more signal;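 also: z combines 667 nm emission intensity with signal-to-noise across three replicate slides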
Chain of Concanavalin-A (Canavalia ensiformis) (P02866 whole entry, looked up): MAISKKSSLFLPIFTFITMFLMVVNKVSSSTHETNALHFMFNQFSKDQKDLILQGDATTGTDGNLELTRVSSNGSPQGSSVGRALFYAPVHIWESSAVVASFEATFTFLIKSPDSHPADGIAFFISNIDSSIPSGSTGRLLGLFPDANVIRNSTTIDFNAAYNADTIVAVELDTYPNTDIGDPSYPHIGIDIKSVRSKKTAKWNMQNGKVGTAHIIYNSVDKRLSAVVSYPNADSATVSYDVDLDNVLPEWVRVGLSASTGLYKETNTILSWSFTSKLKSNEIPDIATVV

[9] = anti-His antibody binders, primary screen, artefact control for SMM control protein annotation, biochemical, small-molecule microarray, 635 nm fluorescence (AID 1128); conditions: anti-His Alexa647 antibody binding, higher = more signal;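 also: score merges feature fluorescence with signal-to-noise for each printed compound spot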
[10] = test system: Human papillomavirus type 1a E7 protein (residues 1-88); assay: HPV1a E7 small-molecule binders, primary screen, biochemical, small-molecule microarray, residues 1-88, 635 nm (AID 1129); conditions: small-molecule microarray binding, fluorescence 635 nm; higher = more signal
[11] = biological target: Focal adhesion kinase 1 (Homo sapiens) (UniProt Q05397); assay: small-molecule microarray binders of FAK, primary screen, biochemical, 635/667 nm fluorescence, BSA, DTT (AID 1130); conditions: PTK2 binding, 635 nm fluorescence, higher = more signal;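 also: composite of spot emission at 667 nm and signal to noise over triplicate slides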
Chain of Focal adhesion kinase 1 (Homo sapiens) (Q05397 whole entry, looked up): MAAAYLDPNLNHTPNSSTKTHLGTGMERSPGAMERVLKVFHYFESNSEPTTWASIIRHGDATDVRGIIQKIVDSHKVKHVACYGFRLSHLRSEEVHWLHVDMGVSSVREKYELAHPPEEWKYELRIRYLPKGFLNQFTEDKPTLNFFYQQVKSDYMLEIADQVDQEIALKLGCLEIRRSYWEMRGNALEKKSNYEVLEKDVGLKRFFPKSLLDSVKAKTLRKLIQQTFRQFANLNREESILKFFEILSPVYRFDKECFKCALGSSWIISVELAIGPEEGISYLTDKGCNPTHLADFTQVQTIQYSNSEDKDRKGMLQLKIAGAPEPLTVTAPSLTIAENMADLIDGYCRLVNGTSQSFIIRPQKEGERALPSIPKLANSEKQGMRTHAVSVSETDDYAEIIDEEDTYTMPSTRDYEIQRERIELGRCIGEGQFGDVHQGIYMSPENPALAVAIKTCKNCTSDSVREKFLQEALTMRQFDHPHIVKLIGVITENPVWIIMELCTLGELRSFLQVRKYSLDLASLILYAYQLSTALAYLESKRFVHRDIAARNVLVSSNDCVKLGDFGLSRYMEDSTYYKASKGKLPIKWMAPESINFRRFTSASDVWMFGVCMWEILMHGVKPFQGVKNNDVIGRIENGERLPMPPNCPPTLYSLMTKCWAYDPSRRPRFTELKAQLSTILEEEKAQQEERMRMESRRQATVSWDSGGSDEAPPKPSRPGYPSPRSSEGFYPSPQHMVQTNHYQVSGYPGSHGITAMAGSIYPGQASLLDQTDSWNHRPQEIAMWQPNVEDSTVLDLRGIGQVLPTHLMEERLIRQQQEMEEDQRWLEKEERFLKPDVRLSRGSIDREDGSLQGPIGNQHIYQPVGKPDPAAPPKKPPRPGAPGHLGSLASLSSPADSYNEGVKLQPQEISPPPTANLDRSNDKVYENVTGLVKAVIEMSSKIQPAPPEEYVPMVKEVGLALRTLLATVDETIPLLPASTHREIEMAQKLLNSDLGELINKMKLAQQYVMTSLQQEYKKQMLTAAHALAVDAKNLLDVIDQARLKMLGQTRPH

[12] = test system: Fibrinogen (Alexa647-labelled); assay: fibrinogen binders on compound microarrays, profiling panel, artefact control for SMM control-protein annotation, biochemical, small-molecule microarray, 635/667 nm fluorescence (AID 1131); conditions: fibrinogen-A647 binding fluorescence, higher = more signal;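 also: z-score merges 667 nm fluorescence with per-spot signal-to-noise over triplicate slides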
[13] = biological target: Follistatin (Homo sapiens) (UniProt P19883); assay: follistatin binders on small-molecule microarrays, primary screen, biochemical, small-molecule microarray, 635/667 nm fluorescence (AID 1132); conditions: FST binding, 635 nm fluorescence, higher = more signal
Chain of Follistatin (Homo sapiens) (P19883 whole entry, looked up): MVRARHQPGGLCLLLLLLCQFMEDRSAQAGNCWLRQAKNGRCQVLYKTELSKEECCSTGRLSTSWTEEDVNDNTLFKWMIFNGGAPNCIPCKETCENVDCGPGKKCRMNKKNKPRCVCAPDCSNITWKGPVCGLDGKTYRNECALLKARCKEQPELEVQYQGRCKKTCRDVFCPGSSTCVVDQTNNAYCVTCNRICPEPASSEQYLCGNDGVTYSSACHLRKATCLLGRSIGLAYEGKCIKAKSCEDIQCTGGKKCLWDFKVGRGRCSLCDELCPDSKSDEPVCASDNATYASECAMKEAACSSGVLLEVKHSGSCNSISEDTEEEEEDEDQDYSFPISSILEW

[14] = biological target: Fibroblast growth factor 2 (Homo sapiens) (UniProt P09038); assay: FGF2 binders on small-molecule microarrays, primary screen, biochemical, small-molecule microarray, 635/667 nm fluorescence (AID 1133); conditions: small-molecule microarray binding, FGF2, fluorescence 635/667; higher = more signal
Chain of Fibroblast growth factor 2 (Homo sapiens) (P09038 whole entry, looked up): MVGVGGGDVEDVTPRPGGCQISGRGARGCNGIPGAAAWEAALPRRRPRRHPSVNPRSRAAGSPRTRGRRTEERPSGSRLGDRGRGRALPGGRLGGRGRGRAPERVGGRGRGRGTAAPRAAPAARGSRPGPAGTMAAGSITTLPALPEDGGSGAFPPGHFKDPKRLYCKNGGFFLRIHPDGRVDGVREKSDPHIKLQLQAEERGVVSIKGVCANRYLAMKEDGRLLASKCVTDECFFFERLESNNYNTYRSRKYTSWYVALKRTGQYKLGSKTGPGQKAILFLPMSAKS

[15] = mitochondrial membrane potential change in A549 cells, profiling panel, cell-based, JC-1 fluorescence, basal, 24 h, 100 nL (AID 1138); conditions: higher = more signal;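 also: A549 lung adenocarcinoma cells under basal conditions with no added stimulus; test concentration not given here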
Lefty1 = Lefty1 binders on small-molecule microarrays, primary screen, biochemical, small-molecule microarray, 635/667 nm fluorescence (AID 1139); conditions: small-molecule microarray binding, fluorescence 635/667; higher = more signal
[16] = test system: wheat germ agglutinin (Triticum aestivum), Alexa647-labelled; assay: wheat germ agglutinin binders on compound microarrays, profiling panel, artefact control for SMM control-protein annotation, biochemical, small-molecule microarray, 635/667 nm fluorescence (AID 1140); conditions: WGA-A647 binding, 635 nm fluorescence, higher = more signal;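 also: score merges 667 nm feature emission with signal to noise over triplicate slides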
[17] = biological target: Luciferin 4-monooxygenase (Photinus pyralis) (UniProt P08659); assay: firefly luciferase enzyme inhibitors, primary screen, biochemical, luminescence, purified enzyme, 2006 set (AID 1141); conditions: SteadyGlo luminescence, 30 min; higher = more signal, called active from +8 up or from −8 down unless noted;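 also: cell-free assay with purified firefly luciferase at 100 ng per well in PBS; test concentration not given here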
Chain of Luciferin 4-monooxygenase (Photinus pyralis) (P08659 whole entry, looked up): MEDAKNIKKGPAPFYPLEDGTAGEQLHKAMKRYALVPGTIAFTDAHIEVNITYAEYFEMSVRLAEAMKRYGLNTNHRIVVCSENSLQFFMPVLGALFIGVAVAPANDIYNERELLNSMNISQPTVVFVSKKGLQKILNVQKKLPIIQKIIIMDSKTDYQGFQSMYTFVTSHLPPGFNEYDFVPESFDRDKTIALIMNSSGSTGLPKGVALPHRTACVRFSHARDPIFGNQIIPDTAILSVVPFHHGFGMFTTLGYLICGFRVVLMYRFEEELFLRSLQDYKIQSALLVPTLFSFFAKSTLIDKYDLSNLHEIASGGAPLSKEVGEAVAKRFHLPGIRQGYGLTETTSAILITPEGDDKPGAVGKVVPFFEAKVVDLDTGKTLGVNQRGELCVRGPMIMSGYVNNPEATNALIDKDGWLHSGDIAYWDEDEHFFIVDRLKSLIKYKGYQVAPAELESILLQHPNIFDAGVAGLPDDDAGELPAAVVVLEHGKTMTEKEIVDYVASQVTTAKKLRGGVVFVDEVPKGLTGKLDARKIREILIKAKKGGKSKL

Row | Compound | composite z-score (Albumin (Bos taurus)) | composite Z-score [1] | composite z-score [2] | composite z-score [3] | composite z-score [4] | composite z-score [5] | composite z-score [6] | composite z-score (Sam68 (KHDRBS1)) | composite z-score [7] | composite z-score [8] | composite z-score [9] | composite z-score [10] | composite z-score [11] | composite z-score [12] | composite z-score [13] | composite z-score [14] | z-score [15] | composite z-score (Lefty1) | composite z-score [16] | z-score [17]
1 | COC(=O)[C@H]1[C@@H](O)[C@@]2(O)c3c(OC)cc(OC)cc3O[C@@]2(c2ccc(OC)cc2)[C@@H]1c1ccccc1 | 0.0007 | -0.619 (inactive) | -0.101 | -0.0439 | -0.0268 | 0.309 | 0.413 | 0.34 | 0.671 | 0.37 | 0.287 | 0.741 | 0.153 | 0.323 | 0.53 | 0.4 | 0.862 | 0.614 | 0.0623 | -1.13 (inactive)
2 | COC(=O)NCC=Cc1nc(CCC=CC(=O)O[C@H]2CC3CC(=O)O[C@@H](C=CCC(C)C)C[C@@H]4CC[C@H](C)[C@@H](C[C@@H](OC)C[C@H](C2)O3)O4)co1 | -0.27 | 0.0506 (inactive) | -0.095 | -0.14 | -0.303 | -0.263 | 0.411 | -1.03 | -0.647 | -1.63 | -0.106 | -1.42 | -0.422 | -1.2 | -0.822 | -0.43 | 1.88 | -0.422 | -0.777 | -0.0363 (inactive)
3 | COc1cc2c(cc1O)C(C)N(C)CC2 (stereo not given) | 0.122 | 0.104 (inactive) | -0.0967 | -0.0877 | 0.545 | 0.594 | 0.209 | -1.24 | -0.432 | 0.519 | -0.0259 | -1.17 | -0.45 | -0.227 | -0.114 | 0.0683 | 0.599 | -0.692 | 0.0591 | -1.06 (inactive)
4 | COC(=O)[C@H]1[C@H](c2ccccc2)C(=O)[C@]2(O)c3ccccc3O[C@@]12c1ccccc1 | 0.394 | 0.311 (inactive) | 0.0833 | -0.199 | -0.132 | 0.0246 | -0.0474 | 0.198 | 0.263 | 0.711 | -0.179 | 0.382 | 0.227 | 0.826 | 0.402 | 0.186 | 0.866 | 0.266 | 0.167 | -1.9 (inactive)
5 | C[C@@H]1Cc2c(cnc3c2CN(C)CC3)CO1 | -0.537 | 0.266 (inactive) | -0.0902 | -0.111 | -0.0903 | 0.233 | -0.268 | -0.512 | 0.975 | -1.28 | -0.528 | -0.336 | 0.391 | -0.383 | 0.783 | 0.664 | 0.0621 | 1.27 | -0.23 | -0.345 (inactive)
6 | OCc1ccc(C2=CC(C3CC3)N(Cc3sc4ccccc4c3Cl)CC2)cc1 (stereo not given) | -0.0477 | 0.565 (inactive) | -0.0932 | -0.133 | 0.306 | 0.88 | 0.434 | 1.07 | 0.529 | 0.948 | 2.28 | 1.17 | 0.257 | 0.483 | 1.06 | 0.867 | 0.941 | 0.853 | 0.42 | -1.57 (inactive)
7 | CN1CCc2nc(CO)c(CO)cc2C1 | 0.372 | 0.396 (inactive) | 0.133 | -0.115 | 0.2 | 0.121 | -0.13 | 0.132 | 0.476 | -0.446 | 1.08 | 0.635 | 0.11 | 0.291 | 0.398 | 0.576 | 1.02 | 0.263 | -0.0298 | -0.529 (inactive)
8 | CC1N(P(=O)(c2ccccc2)c2ccccc2)CC(O)(c2ccccc2)CC12CC2 (stereo not given) | 0.728 and 0.608 | 0.311 (inactive) and 0.617 (inactive) | -0.136 and 0.15 | 0.148 and 0.256 | 0.596 and 0.631 | 3.25 and 2.52 | 0.934 and 0.881 | 0.723 and -0.577 | -0.665 and -0.801 | -0.358 and -0.0278 | 1.12 and 1.33 | 0.773 and 0.537 | 1.39 and 0.264 | -0.817 and 0.653 | -1.07 and -0.0739 | -1.02 and -0.642 | 0.158 and 0.776 | -1.48 and -1.47 | -0.322 and 0.637 | 2.42 (inactive) and 2.44 (inactive)
9 | C=C(CC1(CNP(=O)(c2ccccc2)c2ccccc2)CC1)c1ccccc1 | 0.44 | -0.0318 (inactive) | 0.179 | 0.0312 | 0.809 | 1.2 | 0.399 | -0.975 | -0.754 | -0.139 | 0.679 | 0.626 | 0.0728 | 0.126 | -0.274 | -0.639 | 1.23 | -0.742 | 0.11 | 2.19 (inactive)
10 | CCCC=C(CCC)[C@@H](NP(=O)(c1ccccc1)c1ccccc1)c1ccccc1 | 0.377 | 0.655 (inactive) | 0.0873 | -0.053 | -0.0222 | 0.122 | -0.264 | 0.986 | -0.141 | 1.07 | 0.0583 | 1.03 | 0.206 | 0.819 | 0.139 | 0.407 | 1.23 | 0.169 | 0.207 | 1.19 (inactive)
11 | CCc1cc2c(nc1CC)CCN(CCC(C)=NOC)C2 | 0.802 | 0.154 (inactive) | 0.256 | -0.0028 | 0.639 | 0.45 | 1.21 | 0.92 | 0.639 | -0.426 | 3.12 | 0.422 | -0.128 | -0.15 | 1.24 | 0.294 | 0.268 | 0.861 | -0.141 | -0.773 (inactive)
